Compounds with a hit are over-represented: about 3.8% of the library has one in this group of screens.
TIM10 inh: inhibits growth of TIM10 yeast strain; S. cerevisiae TIM10 strain growth, BacTiter-Glo luminescence, 24 h; AID 463195; inhibition, % at 10 µM; actives 1.4% (n = 330,000);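 active = inhibition of 40% or more at the single tested concentration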;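 note: wild-type TIM10 isogenic control strain grown at permissive 25 °C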
B2AR ag: activates human beta-2 adrenergic receptor causing internalization; actives 0.43% (n = 340,000); P07550; response, % (concentration not given with the values); Am2.2-beta2AR cells, FAP receptor internalization, flow cytometry;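 active = response above a set limit, near 3 SD of response in nonfluorescent compounds, cut at about 42% in these data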
Target sequence (P07550 whole entry, looked up): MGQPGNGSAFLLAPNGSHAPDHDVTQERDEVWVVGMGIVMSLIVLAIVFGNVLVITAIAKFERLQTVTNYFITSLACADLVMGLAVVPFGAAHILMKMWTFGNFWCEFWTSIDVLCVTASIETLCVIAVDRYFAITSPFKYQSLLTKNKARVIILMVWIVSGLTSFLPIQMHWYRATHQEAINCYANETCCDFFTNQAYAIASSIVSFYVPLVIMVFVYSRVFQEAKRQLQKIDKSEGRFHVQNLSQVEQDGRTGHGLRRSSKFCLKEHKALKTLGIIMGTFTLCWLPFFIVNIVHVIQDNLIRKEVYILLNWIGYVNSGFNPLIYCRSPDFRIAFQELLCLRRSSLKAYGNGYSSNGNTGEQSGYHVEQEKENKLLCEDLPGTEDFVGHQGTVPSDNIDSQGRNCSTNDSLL
tim23-1 inh: growth inhibitors of tim23-1 mutant yeast; S. cerevisiae tim23-1 growth, BacTiter-Glo luminescence, 24 h; inhibition, % at 20 µM; actives 1.3% (n = 330,000); AID 463212;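 active = growth inhibition of the mutant yeast at or above 50%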;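 note: temperature-sensitive mutant grown at 25 °C; plate controls were DMSO-treated mutant yeast for no effect and medium wells lacking yeast for full effect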
tim10-1 inh: tim10-1 yeast growth inhibition; actives 2.2% (n = 330,000); S. cerevisiae tim10-1 ts strain growth, BacTiter-Glo, 24 h; inhibition, % at 20 µM;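 active = inhibition of at least 40%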;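 note: mutant grown at 25 °C; 0% = DMSO wells with yeast and 100% = wells holding no yeast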
PfHsp90 yeast 2: reduces growth (ATP signal) of yeast expressing P. falciparum Hsp90; S. cerevisiae expressing PfHsp90, BacTiter-Glo ATP, 48 h; yeast lacking PDR1 and PDR3 efflux regulators; inhibition, % at 9.4 µM; actives 0.32% (n = 310,000);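 active = every replicate shows inhibition above about 80%, whatever the replicate mean, limit read from the data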;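 note: 0% = DMSO neutral controls and 100% = 20 µM radicicol positive controls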
tim10-1 conf: confirmation of tim10-1 mutant yeast growth inhibitors; shares compounds with tim10-1 inh; S. cerevisiae tim10-1 ts strain growth, BacTiter-Glo, 24 h; inhibition, % at 20 µM; actives 56% (n = 7,400);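 active = inhibition of yeast growth at or above a set limit in either of two repeat tests at 20 µM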;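 note: tim10-1 mutant grown at permissive 25 °C to find synthetic lethal compounds; 0% = DMSO yeast wells and 100% = medium wells without yeast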
tim10 confirm: confirmation of TIM10 yeast growth inhibitors; inhibition, % at 10 µM; S. cerevisiae tim10 strain growth, BacTiter-Glo luminescence, 24 h; shares compounds with TIM10 inh; AID 463215; actives 63% (n = 4,600);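 active = inhibition of yeast growth at or above a set limit in either of two replicates at 10 µM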;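 note: this counterscreen used the strain with wild-type TIM10; 0% = yeast with DMSO and 100% = medium wells lacking yeast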
tim23-1 confirm: confirmation of tim23-1 mutant yeast growth inhibitors; shares compounds with tim23-1 inh; inhibition, % at 20 µM; S. cerevisiae tim23-1 growth, BacTiter-Glo luminescence, 24 h; AID 463218; actives 83% (n = 4,400);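 active = inhibition above about 39% in either of two replicate wells at 20 µM, limit read from the data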;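 note: temperature-sensitive tim23-1 mutant grown at 25 °C; 0% = DMSO wells with yeast and 100% = medium wells without yeast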
An asterisk follows results filed as active.

COC(=O)c1cccc(-n2sc3ccccc3c2=O)c1 was read as TIM10 inh 27.5, B2AR ag 9.2, tim23-1 inh 21.9, tim10-1 inh 24.3 and PfHsp90 yeast 2 20.8.
Screening CCCSc1nc(C)c2cc(C)cc(C)c2n1 returned TIM10 inh -7.1, B2AR ag -6.0, tim23-1 inh 17.1, tim10-1 inh 8.2 and PfHsp90 yeast 2 -14.4.
For O=C(Nc1nc2c(s1)COc1ccccc1-2)c1cccs1 the results were TIM10 inh -7.3, B2AR ag 9.4, tim23-1 inh 18.7, tim10-1 inh 3.5 and PfHsp90 yeast 2 -27.3.
Screening N/C(=N\OC(=O)c1ccc(F)cc1)c1ccccc1 returned TIM10 inh 62.9*, B2AR ag -4.3, tim23-1 inh 72.8*, tim10-1 inh 67.8*, PfHsp90 yeast 2 -2.8, tim10-1 conf 64.0*, tim10 confirm 60.8* and tim23-1 confirm 76.2*.
O=C(Nc1ccccc1)c1nnsc1S(=O)c1ccc(Cl)cc1 (stereo unspecified) was read as TIM10 inh 93.6*, B2AR ag 37.7, tim23-1 inh 55.6*, tim10-1 inh 92.4*, PfHsp90 yeast 2 106.3*, tim10-1 conf 91.8*, tim10 confirm 98.3* and tim23-1 confirm 97.5*.
For Cc1ccc2cc(C=C(C#N)C#N)c(N3CCCCC3)nc2c1 the results were TIM10 inh 45.3*, B2AR ag 27.8, tim23-1 inh 74.9*, tim10-1 inh 55.4*, PfHsp90 yeast 2 -11.4, tim10-1 conf 44.9*, tim10 confirm 25.1 and tim23-1 confirm 73.2*.
`N#C/C(=C\c1cc(Br)ccc1F)C(=O)NC1CC1` gave TIM10 inh 51.5*, B2AR ag 3.7, tim23-1 inh 89.8*, tim10-1 inh 76.7*, PfHsp90 yeast 2 -8.8, tim10-1 conf 60.2*, tim10 confirm 80.5* and tim23-1 confirm 91.2*.
Screening Cc1ccc(CNCCCn2cnc3c(OCc4ccccc4)ncnc32)o1 returned B2AR ag -7.1 and PfHsp90 yeast 2 -6.8.
Oc1c(Br)cc(Br)cc1C=Nc1cccc2ncccc12 was read as TIM10 inh -5.3, B2AR ag 19.4, tim23-1 inh 83.1*, tim10-1 inh 55.0*, PfHsp90 yeast 2 -5.2, tim10-1 conf 40.9* and tim23-1 confirm 85.8*.
N#C/C(=C\c1cccc(Oc2ccccc2)c1)C(=O)N1CCOCC1 was read as TIM10 inh 82.0*, B2AR ag 6.9, tim23-1 inh 80.1*, tim10-1 inh 81.2*, PfHsp90 yeast 2 99.6*, tim10-1 conf 80.3*, tim10 confirm 77.5* and tim23-1 confirm 76.5*.
CC(C)NC(=O)Nc1cccc2c1O[C@H](CN(C)C(=O)NC1CCCCC1)[C@@H](C)CN([C@H](C)CO)C2=O was read as TIM10 inh -5.5, B2AR ag 0.6, tim23-1 inh -11.1, tim10-1 inh -13.6 and PfHsp90 yeast 2 5.8.
`CCC1CCCCN1S(=O)(=O)c1ccc(NC(=O)c2cccs2)cc1` (stereo unspecified) gave TIM10 inh 64.3*, B2AR ag -9.3, tim23-1 inh 72.0*, tim10-1 inh 72.2*, PfHsp90 yeast 2 -39.0, tim10-1 conf 64.6*, tim10 confirm 67.8* and tim23-1 confirm 78.5*.
C=CCN(C(=O)c1csnn1)C(C(=O)NC1CCCC1)c1ccccc1F (stereo unspecified) was read as TIM10 inh -1.7, B2AR ag 1.1, tim23-1 inh 3.8, tim10-1 inh -7.3 and PfHsp90 yeast 2 16.0.
Screening COC(=O)N/N=C/c1ccc([N+](=O)[O-])s1 returned TIM10 inh 30.0, B2AR ag -2.7, tim23-1 inh 82.7*, tim10-1 inh 42.1*, PfHsp90 yeast 2 1.8, tim10-1 conf 33.5* and tim23-1 confirm 88.5*.
`O=C(Nc1ccc(N2CCCCC2)cc1)c1ccc([N+](=O)[O-])o1` gave TIM10 inh 45.2*, B2AR ag 26.7, tim23-1 inh 73.9*, tim10-1 inh 59.4*, PfHsp90 yeast 2 4.3, tim10-1 conf 47.3*, tim10 confirm 38.0* and tim23-1 confirm 69.7*.
For CC1=C(C(=O)OCc2ccccc2)C(c2cccc(F)c2)NC(=O)N1 (stereo unspecified) the results were TIM10 inh 1.1, B2AR ag -4.6, tim23-1 inh 14.3, tim10-1 inh 7.8 and PfHsp90 yeast 2 -9.7.
CCNC(=O)c1ccc2c(c1)C1C3CCC(C3)C1C(c1ccccc1)N2 (stereo unspecified) was read as TIM10 inh 41.0*, B2AR ag -21.0, tim23-1 inh 62.6*, tim10-1 inh 59.5*, PfHsp90 yeast 2 -13.0, tim10-1 conf 55.4*, tim10 confirm 42.9* and tim23-1 confirm 65.0*.
`COc1ccc(-c2csc(NC(=O)c3ccc(C(C)(C)C)cc3)c2C(=O)O)cc1` gave TIM10 inh 73.4*, B2AR ag 8.8, tim23-1 inh 84.7*, tim10-1 inh 84.5*, tim10-1 conf 83.3*, tim10 confirm 92.3* and tim23-1 confirm 89.5*.
Screening Oc1ccc(Oc2ccc3c(C(F)(F)F)cc(C(F)(F)F)nc3n2)cc1 returned TIM10 inh 42.8*, B2AR ag -31.9, tim23-1 inh 55.9*, tim10-1 inh 40.4*, PfHsp90 yeast 2 -1.7, tim10-1 conf 25.1, tim10 confirm 12.8 and tim23-1 confirm 49.0*.
`CNC(C)C#Cc1ccc2c(=O)c3cc(C)c(C)cc3oc2c1` (stereo unspecified) gave TIM10 inh 15.9, B2AR ag 15.0, tim23-1 inh 51.3*, tim10-1 inh 41.5*, PfHsp90 yeast 2 -12.1, tim10-1 conf 37.6* and tim23-1 confirm 58.8*.
`CC1CCCCC1NC(=S)Nc1ccc(SC(F)F)cc1` (stereo unspecified) gave TIM10 inh 70.2*, B2AR ag -2.2, tim23-1 inh 53.0*, tim10-1 inh 65.8*, tim10-1 conf 64.8*, tim10 confirm 64.2* and tim23-1 confirm 38.9.
`CCOC(=O)c1ccccc1NC(=O)COC(=O)Cc1ccccc1F` gave TIM10 inh 11.2, B2AR ag -0.7, tim23-1 inh 34.1 and tim10-1 inh 25.7.
For Cc1ccc(C)c(C(=O)OCC(=O)Nc2cccc(S(=O)(=O)N3CCCCC3)c2)c1 the results were TIM10 inh 10.0, B2AR ag -5.6, tim23-1 inh 21.7, tim10-1 inh 25.8 and PfHsp90 yeast 2 -3.5.
